Jurkat NFkB inh – lowers PMA/ionomycin-induced NF-kB signal in Jurkat cells; AID 435003; hit rate 0.53% among 330,000; inhibition, % at 4 µM; PMA/ionomycin-induced NF-kB luciferase reporter, luminescence; in the data active = inhibition above about 50%
697 NFkB inh – inhibitors of the PMA/ionomycin-induced NF-kB reporter in 697 B cells | 697 B-cell NF-kB luciferase reporter, 16 h | inhibition, % at 4 µM | hit rate 0.33% among 330,000; in the data active = inhibition above about 35%
Beta cell apopt – blocks beta cell apoptosis; hit rate 0.8% among 300,000; INS-1E cytokine-induced death, ATP luminescence, 48 h; percent of positive-control rescue, neutral wells zero; protection from apoptosis, % (test concentration not listed);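 active = Every replicate reaches about 75%, or at least half do and their mean reaches it too, limit read from the data; inconclusive = At least half of replicates reach the limit but their mean does not; inactive = Under half of replicates reach the limit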;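 also: 0% = cytokine-treated negative control wells and 100% = positive control rescue; higher means more ATP so stronger rescue from cytokine killing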
Bfl-1 A1 inh – inhibitors of the anti-apoptotic protein A1, read as caspase activation; hit rate 0.066% among 330,000; caspase activation, % (no concentration beside the values); AID 2462; MEF A1-2A-BIM cells, Caspase-Glo 3/7 luminescence, 3 h; percent of clofoctol response, vehicle zero;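 active = over half of replicate activation scores above 10%, or exactly half above 10 with the replicate mean above 10; inconclusive = replicate mean below 10 yet half the replicates above 10; inactive = over half of replicates below 10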
Mdm2 MdmX PPI – inhibitors of human Mdm2/MdmX interaction; AID 485346; O15151+Q00987; SaOS-2 split-luciferase Mdm2/MdmX complementation, luminescence; hit rate 3% among 330,000; inhibition, % at 8 µM;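 active = inhibition of at least 50% at 8 µM in the primary screen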
NTR1 ag – NTR1 (human) agonism; P30989; NTR1-U2OS beta-arrestin-GFP spot imaging, agonist mode; activation, % at 20 µM; hit rate 0.17% among 330,000;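 active = activation at or above 40% of the spot to cytoplasm intensity ratio, with at least 20 cells analyzed; inconclusive = wells under 20 cells, flagged as cytotoxic or low count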;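 also: 0% = DMSO without peptide and 100% = 100 nM NTR1 peptide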
Mdm2 MdmX conf – human Mdm2/MdmX binding inhibition, confirmed. AID 489028. inhibition, % at 8 µM. luminescent assay. shares compounds with Mdm2 MdmX PPI. hit rate 55% among 10,000; in the data active = inhibition above about 40%
Full FLuc ctr – inhibits full-length luciferase, flagging false Mdm2/MdmX hits. shares compounds with Mdm2 MdmX PPI. SaOS-2 full-length luciferase counterscreen, luminescence. inhibition, % at 8 µM. hit rate 77% among 6,200. AID 504607;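 active = mean inhibition at 8 µM reaching about 37%, which flags the compound as non-specific, limit read from the data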;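 also: p53-null SaOS-2 cells with luciferase driven by a doxycycline-inducible promoter; compound on cells about two nights before reading with doxycycline added after day one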
* = called active by the depositor; u = inconclusive; x = not tested or not shown. Shown are actives, neighbours in structure and some others; about 3.8% of the full set was active somewhere.

SMILES | Jurkat NFkB inh | 697 NFkB inh | Beta cell apopt | Bfl-1 A1 inh | Mdm2 MdmX PPI | NTR1 ag | Mdm2 MdmX conf | others
COCCCNc1nc(N)c([N+](=O)[O-])c(Nc2ccccc2OC)n1 | 26 | -56 | -13 | 0 | 61* | 0 | 30
CC(NC(=O)c1nn(C)c2c1CS(=O)(=O)c1ccccc1-2)c1ccccc1 (centres undefined) | 1 | 10 | -3 | 0 | 8 | -1 | x
CCC(C)Sc1cc(-c2nc3cc(C)ccn3c2NC2CCCCC2)ccc1OC (centres undefined) | -38 | -62 | x | x | 84* | -2 | -12
COc1ccc(C(=O)N/N=C/c2ccc(OC)c(COc3c(F)c(F)cc(F)c3F)c2)cc1 | 3 | -4 | -1 | 2 | 22 | 7 | x
CCCCCn1c(=O)[nH]c2cc(C(=O)NCCCN(CC)CC)ccc2c1=O | -20 | -26 | 2 | -1 | -11 | -2 | x
Cc1cc(C)n(CCCNC(=O)C2CC(=O)N(Cc3ccccc3)C2)n1 (centres undefined) | -14 | 9 | -5 | 1 | -9 | 0 | x
CCc1cc(=O)oc2cc3occ(-c4ccc(OC)c(F)c4)c3cc12 | 48 | -14 | 23 | 0 | 64* | 3 | 74* | Full FLuc ctr=62*
CCCCNc1c(-c2ccc(SC3CCCCC3)c(OC)c2)nc2ccc(C)cn12 | 12 | 6 | 19 | -2 | 47 | 6 | x
COCCN(C/C=C/c1ccccc1)C/C=C/c1ccccc1 | 14 | -1 | -1 | 0 | 25 | 3 | x
O=C(NC1CCN(S(=O)(=O)c2ccccc2F)CC1)c1cccnc1 | 11 | 16 | 1 | 0 | -2 | -1 | x
CCOC(=O)c1ccc(-c2ccc3c(c2)CCC3)nc1C | -119 | -183 | -2 | -6 | -130 | 3 | x
CC(C)C(=O)NC(c1cccc([N+](=O)[O-])c1)c1ccc2cccnc2c1O (centres undefined) | 35 | -32 | x | 0 | 81* | 2 | 90* | Full FLuc ctr=52*
CC(O)Cn1c(N2CCCC2)nc2c1c(=O)n(C)c(=O)n2C (centres undefined) | -8 | -10 | -1 | 0 | -11 | 2 | x
COc1cc(-c2nc3cnccn3c2Nc2ccc3c(c2)OCCO3)ccc1O | 7 | -7 | 1 | 1 | 43 | -1 | x
O=C(/C=C/c1cccc(Cl)c1)NCCN1CCOCC1 | -35 | -49 | -5 | 0 | 76* | 1 | -18
Cc1cccc(NC(=O)C2CCN(C(=O)N3CCOc4ccccc43)CC2)c1C | 4 | 0 | -8 | 0 | 15 | -3 | x
O=C(Cn1c(=O)c2cccn2c2cccnc21)N1CCN(c2ccc(Cl)cc2)CC1 | 17 | -8 | -4 | 4 | 24 | 1 | x
COc1ccc(C(=O)Nc2ccnn2C2CCN(C(=O)c3cc(C)on3)CC2)cc1 | -13 | -25 | -4 | 2 | 35 | -1 | x
C=C(C)[C@@H]1CC[C@]2(C(=O)O)CC[C@]3(C)[C@H](CC[C@@H]4[C@@]5(C)CC[C@H](O)C(C)(C)[C@@H]5CC[C@]43C)[C@@H]12 | 0 | -45 | x | -1 | 55* | 18 | 25
Cc1cccc(Nc2nnc(SCC(=O)NC(=O)Nc3ccc4c(c3)OCCO4)s2)c1 | 7 | 21 | 0 | -2 | 91* | 2 | 24
O=C(NC1CCSc2ccccc21)c1ccc(F)c(S(=O)(=O)N2CCOCC2)c1 (centres undefined) | -2 | 2 | 0 | 0 | -11 | 0 | x
Cc1cccc(OC(C)C(=O)NC2CCS(=O)(=O)C2)c1C (centres undefined) | 0 | 6 | -1 | 0 | 13 | 1 | x
COn1c(-c2ccccc2)nc2ccc(Cl)cc21 | -66 | -67 | 5 | -1 | -72 | 3 | x
CCC1CCCCN1CCCNC(=O)c1ccc2c(=O)n(CCOC)c(=O)[nH]c2c1 (centres undefined) | 8 | 6 | -1 | 2 | -3 | -1 | x
COc1cc(NC(=O)c2oc3ccccc3c2C)ccc1NC(=O)c1ccco1 | -20 | -23 | 0 | 0 | 63* | 10 | 32 | Full FLuc ctr=56*
SMILES | Jurkat NFkB inh | 697 NFkB inh | Beta cell apopt | Bfl-1 A1 inh | Mdm2 MdmX PPI | NTR1 ag | Mdm2 MdmX conf | others
COc1ccc(-c2nc3ccc(C)cn3c2NCc2ccccc2)cc1SC1CCCCC1 | 10 | 2 | 99* | u | 53* | 28 | 31
O=C(COc1ccc(-c2ccccc2)cc1)N1CCN(S(=O)(=O)Cc2ccccc2)CC1 | 22 | -29 | 1 | 1 | 57* | 6 | 59* | Full FLuc ctr=75*
COc1ccccc1NC(=O)CSc1nc2n[nH]c(C)c2c(=N)n1-c1ccccc1Cl | 11 | 11 | x | 0 | 68* | 33 | 41* | Full FLuc ctr=71*
CNC(=S)NCCC(c1ccccc1)c1ccccc1 | -5 | -4 | -5 | 0 | 14 | 1 | x
COCC(=O)O[C@]1(CCN(C)CCCc2nc3ccccc3[nH]2)CCc2cc(F)ccc2[C@@H]1C(C)C | 1 | 1 | 31 | 0 | 93* | 21 | 53* | Full FLuc ctr=36*
CCN(CC)CCCN(C(=O)c1ccc(Br)cc1)c1nc(-c2ccc(OC)cc2)cs1 | -6 | -4 | 16 | 0 | 49 | 15 | x
COc1ccc(/C=N/NC(=O)c2nc(-c3ccccc3)cc(-c3ccccc3)n2)cc1OC | 2 | -26 | 5 | 1 | 72* | 5 | 71* | Full FLuc ctr=86*
Cc1ccc(-c2csc3nc[nH]c(=S)c23)cc1 | 2 | 6 | 9 | -1 | 10 | 3 | x
Cc1ccc(-c2n[nH]c(=O)c3ccccc23)cc1S(=O)(=O)NCCN1CCOCC1 | -6 | 7 | -3 | 2 | 0 | 2 | x
Cc1ccc(NC(=O)NNC(=O)Cn2nc(-c3ccccc3)c(-c3ccccc3)c(C#N)c2=O)cc1 | -11 | -37 | 15 | 0 | 53* | 7 | 57* | Full FLuc ctr=92*
COc1ccc(-c2nc3ccccc3n2Cc2ccccc2)cc1 | 4 | -1 | -4 | 0 | 19 | 1 | x
COCCN(C(=O)COC(=O)/C=C/c1ccc2ccccc2n1)c1c(N)n(Cc2ccccc2)c(=O)[nH]c1=O | 6 | 7 | -10 | 0 | 54* | 2 | 39
Cc1occc1C(=O)N=Nc1c(O)[nH]c2ccc(Br)cc12 | -62 | -68 | 2 | -6 | -116 | 2 | x
N#C/C(=C\c1ccccc1)c1ccccn1 | -39 | -32 | -2 | -1 | -1 | 0 | x
CC(=O)C(=Cc1ccc(C(=O)O)cc1)C(C)=O | -16 | 7 | x | 1 | 1 | 1 | x
O=c1cc(N2CCCCC2)c(-c2ccccc2)nn1Cc1c(Cl)cccc1Cl | -10 | -17 | 16 | 0 | 56* | 6 | 32
